# From ChEMBL document CHEMBL3433997, “St. Jude Leishmania screening dataset” (2016)
# Several values for one entry are separate records, joined by “and”; a condition that tells them apart may be missing. Identical values can stand only once.
# Experiments:
# Type in all cases: functional
# [1] = biological target: Solute carrier family 2, facilitated glucose transporter member 1 (Homo sapiens) (UniProt P11166); assay: ST_JUDE_LEISH: Cytotoxicity at 2uM final concentration against transgenic Leishmania Mexicana promastigotes LmGLUT1 that are glucose transport deficient and complemented with the human glucose transporter GLUT1. Activity is measured by DNA content using SYBR green in vitro
# [2] = biological target: Hexose transporter 1 (Plasmodium falciparum) (UniProt O97467); assay: ST_JUDE_LEISH: Cytotoxicity at 2uM final concentration against transgenic Leishmania Mexicana promastigotes LmPfHT that are glucose transport deficient and complemented with the Plasmodium falciparum hexose transporter. Activity is measured by DNA content using SYBR green in vitro
# [3] = biological target: Glucose transporter (Leishmania mexicana) (UniProt O61059); assay: ST_JUDE_LEISH: Cytotoxicity at 2uM final concentration against transgenic Leishmania Mexicana promastigotes LmGT2 that are glucose transport deficient and complemented with the L. Mexicana glucose transporter 2. Activity is measured by DNA content using SYBR green in vitro
# Solute carrier family 2, facilitated glucose transporter member 1 (Homo sapiens), sequence (P11166 whole entry): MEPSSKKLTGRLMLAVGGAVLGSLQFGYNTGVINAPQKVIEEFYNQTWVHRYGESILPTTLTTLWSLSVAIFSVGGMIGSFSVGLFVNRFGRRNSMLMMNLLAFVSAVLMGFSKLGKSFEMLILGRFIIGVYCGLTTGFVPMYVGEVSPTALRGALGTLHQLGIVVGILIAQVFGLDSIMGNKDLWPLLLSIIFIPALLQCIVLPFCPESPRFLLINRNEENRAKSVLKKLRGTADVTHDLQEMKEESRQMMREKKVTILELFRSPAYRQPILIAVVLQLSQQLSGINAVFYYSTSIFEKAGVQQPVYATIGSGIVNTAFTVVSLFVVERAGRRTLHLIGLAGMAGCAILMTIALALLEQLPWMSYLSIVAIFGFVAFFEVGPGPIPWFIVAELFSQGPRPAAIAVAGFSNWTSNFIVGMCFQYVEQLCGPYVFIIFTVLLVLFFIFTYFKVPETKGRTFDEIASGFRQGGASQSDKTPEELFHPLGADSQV
Structure (SMILES),inhibition [1],inhibition [2],inhibition [3]
Cc1ccc(Cn2ncc(N3CCCNCC3)c(Cl)c2=O)cc1NC(=O)Nc1ccc(-c2ccccc2)cc1,3.82%,4.05%,4.8%
COc1cccc(NC(=O)Nc2ccc(-c3oc(C(=O)NCC(c4ccccc4)N(C)C)cc3-c3ccncc3)cc2)c1 (centres undefined),5.08%,3.73%,3.18%
FC(F)(F)c1ccc2[nH]c(-c3ccc(-c4ccc(CN5CCN(c6ccncc6)CC5)cc4)s3)nc2c1,1.51%,-1.36%,-2.12%
FC(F)(F)c1ccc2[nH]c(-c3ccc(-c4ccc(CN5CCN(c6ccncc6)CC5)cc4)cc3)nc2c1,77.4%,85.7%,69%
O=C(Nc1cccc(CN2CCN(Cc3cccc(O)c3)CC2)c1)c1ccc(Cl)c(Cl)c1,-1.71%,-0.84%,-1.62%
CC1(C)[C@H]2CC[C@@H](CNc3nc(NCCc4c[nH]cn4)nc(Nc4ccc5c(c4)OCO5)n3)[C@@H]1C2,2.49%,0.99%,0.68%
Cc1nc(Cl)c2c(-c3ccccc3)csc2n1,0.55%,-0.74%,-0.21%
O=C(NC1CCC(N2CCCC(OCc3ccccc3)C2)CC1)c1cc2ccccc2[nH]1 (centres undefined),0.93%,3.87%,-1.89%
O=C(CCN1CCCCC1)Nc1ccc(Nc2nccc(NCC(O)c3ccccc3)n2)cc1 (centres undefined),-1.33%,-1.09%,-2.39%
CN1CCN(c2ccnc3ccc(NC(=O)Nc4cccc5c(C#N)cccc45)cc23)CC1,2.25%,2.35%,2.75%
Cc1[nH]cc(Br)c(=O)c1-c1ccc(Oc2ccccc2)cc1,2.07%,2.3%,1.32%
Cc1c(CNCCCNc2cc(=O)c3ccccc3[nH]2)sc(/C=N/O)c1Br,5.48%,3.79%,5.31%
Cc1nn(-c2ccccc2)nc1C(=O)N(Cc1ccc(-c2ccc(CNCCc3ccc(S(C)(=O)=O)cc3)cn2)cc1)C(C)CN(C)C (centres undefined),0.95%,3.63%,3.9%
Cc1ccc(C)c(S(=O)(=O)Nc2ccc(Br)cc2C(=O)Nc2cccc(C(F)(F)F)c2)c1,0.14%,0.63%,-1.9%
Cc1ccc(C)c2sc(N(CCCn3ccnc3)C(=O)C=Cc3cccs3)nc12,1.74%,2.3%,-1.56%
CC(=O)c1sc(Cc2nc3ccccc3s2)nc1C,0.49%,1.15%,-1.55%
O=C(Nc1cccc(-c2nn3ncccc3c2-c2ccnc(Nc3ccc(N4CCOCC4)cc3)n2)c1)c1c(F)cccc1F,10.7%,16.6%,6.47%
O=C(Nc1cc2cc(-c3ccc(CN4CCCCC4)cc3)ccc2n2cnnc12)NC1CCCC1,22.1%,6.44%,3.67%
COc1ccc2nccc([C@@H](O)CN3CCC(NCc4nc5c(cc4Cl)SCC(=O)N5)C(F)C3)c2c1 (some centres undefined),2.28% and 11.3%,2.07% and 9.64%,1.15% and 6.72%
CCOC(=O)c1cn(CC)c2cc(OCc3ccccc3)ccc2c1=O,0.45%,0.36%,4.59%
CCCc1ccccc1Nc1nc(C)cc(N(CC)CCCN2CCCCC2)n1,5.33%,5.19%,5.53%
CCc1c(CCNCCCCCCNCCc2ccc(Br)cc2)ccc(O)c1O,-0.07%,0.74%,1.12%
Oc1cc(-c2cccc(C(F)(F)F)c2)nc(Nc2ccc(Cl)c(Cl)c2)n1,0.75%,0.89%,0.9%
CC(O)C1CCCCN1C(=O)c1ccc(-c2ccc(-c3nc4cc(F)ccc4[nH]3)cc2)cc1 (centres undefined),3.95%,3.23%,3.6%

Structure (SMILES),inhibition [1],inhibition [2],inhibition [3]
CN1CCN(c2cc(NC(=O)c3ccc(-c4ccc(Cl)cc4)cc3)ccc2Cl)CC1,-0.77%,-0.81%,-1.86%
Cc1nc(N)nc(N)c1OCCCCOc1ccccc1,3.87%,2.98%,2.4%
CCCCCCN(CCCCCC)CC(O)c1c(OC)ccc2ccccc12 (centres undefined),3.35%,5.37%,5.56%
O=C(/C=C/c1c[nH]c2ccccc12)NCCCCCN1CCC(c2c[nH]c3ccccc23)CC1,3%,1.49%,1%
OC(CNCc1ccccc1OCc1ccccc1)c1cccc(I)c1 (centres undefined),3.99%,5.42%,0.61%
COCCNCc1cccc(-c2ccc3c(Nc4cc(O)c(Cl)cc4F)ccnc3c2)c1,2.97%,3.2%,2.93%
Cc1ccccc1C1CCN(C2CCC(NC(=O)/C=C/c3cccc(F)c3F)CC2)CC1 (centres undefined),5.69%,4.6%,6.25%
CC(C)(C)c1ccc2[nH]c(-c3ccc(C(=O)NCCCc4ccccc4)cc3)nc2c1,2.42%,2.97%,-0.47%
COc1ccc(C(=O)Nc2cc(Cl)c3c(c2)C2CCCN2CC3)cc1C(F)(F)F (centres undefined),3.22%,2.02%,-1.06%
O=C(C=Cc1ccc(Cl)c(Cl)c1)NCCCCCN1CCC(CCNC(=O)c2cccc3ccccc23)CC1,4.11%,2.98%,2.03%
O=C(/C=C/c1ccc(Cl)c(Cl)c1)NC1CCC(CN2CCC(c3cc4ccccc4[nH]3)CC2)CC1 (centres undefined),0.13%,2.67%,1.06%
CC(C)CN1C(=O)c2ccccc2C(C(=O)Nc2cccc(C#N)c2)C1c1cccs1 (centres undefined),-0.23%,-1.39%,-1%
CN(CCN(C)CC(O)c1ccc(Cl)c(Cl)c1)CC(O)c1ccc(Cl)c(Cl)c1 (centres undefined),11.5%,9.66%,9.87%
Cc1cccc(-c2nc(Nc3ccncc3)c3ccc([N+](=O)[O-])cc3n2)n1,5.77%,7.55%,3.86%
COc1cccc(OC)c1C(=O)Nc1cccc(-c2nn3ccccc3c2-c2ccnc(Nc3cccc(F)c3)n2)c1,6.78%,9.03%,4.91%
CCC(=O)c1c(C)n(-c2ncnc3c2nc(C)n3-c2ccc(C)cc2C)c2ccccc12,4.6%,1.9%,3.62%
Cn1nc(-c2ccc(S(=O)(=O)N3CCC(CCN4CCC(c5c[nH]c6ccccc56)CC4)CC3)s2)cc1C(F)(F)F,1.21%,6.6%,2.13%
CS(=O)(=O)c1ccc(CNCc2cccc(-c3ccc(-c4nc5cc(C(F)(F)F)ccc5[nH]4)cc3)c2)cc1,5.51%,5.08%,3.3%
COc1ccc(CNC(=O)Nc2cc3cc(-c4ccc(CN5CCCC5)cc4)ccc3n3c(C)nnc23)cc1,2.37%,0.34%,0.89%
CNCCCNCc1ccc(-c2ccc(F)c(Cl)c2)o1,0.54%,1.28%,0.56%
OC1CCCN(Cc2cccc(-c3ccc(-c4nc5ccccc5[nH]4)cc3)c2)C1 (centres undefined),3.91%,5.45%,-2.43%
O=C(/C=C/c1ccc(Cl)c(Cl)c1)NCCCCCN1CCC(NC(=O)Nc2ccc(Cl)cc2Cl)CC1,-0.07%,-0.77%,-2.38%
O=C(C=Cc1ccccc1)Nc1ccc(C#CC=Cc2ccc(NC(=O)C=Cc3ccccc3)cc2)cc1,2.7%,2.84%,2.16%
CN1CC[C@@H](Oc2cc(NC(=O)Nc3ccc(Cl)c(C(F)(F)F)c3)ccc2Cl)C1,0.88%,0.12%,0.51%
